# Source: PubChem BioAssay
# Rows were chosen to be rich in hits. Some 6.5% of all compounds tested hit in one or more screens of this group.
# FMDV antiviral: High Throughput Screening for Foot and Mouth Disease Virus Antivirals; FMDV antiviral cell-based qHTS; Potency, µM (series often up to 57.9 µM), for the others: at the highest dose activity change, negative = inhibition, hits mostly inhibitors; 410,000 tested, 1.2% active; AID 1159524, 2015; calls by dose curve; tested in HEK293T cells; further: read-out not given here; potency means the concentration at half of the fitted maximal effect; nearly all actives have a fitted effect of over 45% in size
# Vaccinia Venus: qHTS for Stage-Specific Inhibitors of Vaccinia Orthopoxvirus: Venus Reporter Primary qHTS; Vaccinia virus Venus reporter expression, fluorescence; Potency, µM (highest dose often 36.5 µM), inactives show at the highest dose activity change, negative = inhibition, actives largely listed as inhibitors; 330,000 tested, 0.46% active; AID 720580, 2013; calls by dose curve; tested in A549 cells; further: potency means the concentration at half of the fitted maximal effect; nearly all actives have a fitted effect of over 30% in size
# LASV entry inh: qHTS for Inhibitors of binding or entry into cells for Lassa Virus. Potency, µM (highest dose often 37.9 µM), without a hit: top-dose activity change, negative = inhibition, most hits filed as inhibitors. Lassa virus pseudotype entry inhibition, cell reporter. 300,000 tested, 1.2% active. AID 540256, 2011; calls by dose curve; tested in HEK293 cells; further: potency means the concentration at half of the fitted maximal effect; nearly all actives have a fitted effect of over 50% in size
# HCMV antiviral: qHTS Assay for inhibitors of the human cytomegalovirus (HCMV); HFF cells, HCMV-luciferase reporter, 72 h; hits give low values; activity change, negative = inhibition, % at 57.5 µM; 410,000 tested, 4.5% active; AID 1259415, 2018; in the data active means activity change below about -60%; inconclusive means no clear call, values can overlap the other calls; inactive means above about -39%
#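 After 16 h attachment at 37C, HFF cells received test compound and HCMV-luciferase (1 PFU/cell); reporter luminescence read 72 h later, data normalized against buffer-only and known inhibitor Salinomycin.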
# VACV mCherry inh: qHTS for Stage-Specific Inhibitors of Vaccinia Orthopoxvirus: mCherry Reporter Primary qHTS. Vaccinia virus mCherry reporter infection, fluorescence. Potency, µM (top dose mostly 36.5 µM), for the others: at the highest dose activity change, negative = inhibition, usual class: inhibitors. 310,000 tested, 0.63% active. AID 720579, 2013; calls by dose curve; tested in A549 cells; further: potency means the concentration at half of the fitted maximal effect; nearly all actives have a fitted effect of over 35% in size
# MARV entry inh: qHTS for inhibitors of binding or entry into cells for Marburg Virus | Potency, µM (doses to about 37.8 µM), inactives show top-dose activity change, negative = inhibition, most hits filed as inhibitors | AID 540276, 2011 | Marburg virus pseudotyped entry inhibition, cell reporter | 300,000 tested, 1.8% active; calls by dose curve; tested in HEK293 cells; further: potency means the concentration at half of the fitted maximal effect
# * = called active by the depositor; i = inactive; ? = inconclusive; · = no result shown; ! = not confirmed by another sample; [ ] = another dose, or the depositor's remark. On the % scale 0 is the no-effect control and ±100 the full control effect.
SMILES,FMDV antiviral,Vaccinia Venus,LASV entry inh,HCMV antiviral,VACV mCherry inh,MARV entry inh
Cn1nc(C(=O)NC2CCCCC2)c2c1-c1ccccc1S(=O)(=O)C2,2.9%,-12.7%[7.34 µM],·,-85.0*,i[7.34 µM],·
COc1ccc(C(=O)c2ccccc2)c2c(O)ccc(C(=O)c3ccccc3)c12,12.6µM*,?,?,-78.9*,·,14.1µM*
CCCCc1c(-c2cccc(F)c2)ncn1CCc1ccccc1OC,25.1µM*,?,·,-61.1*,-3.7%,·
CCC(=O)N(C1=C(NC)C(=O)c2ccccc2C1=O)C(C)C,-17.4%,?,·,-78.3*,?,·
Nc1[nH]n2c(=O)cc(-c3ccccc3)nc2c1N=Nc1ccccc1,-21.8%,-15.1%,?,-78.7*,·,?
COc1cccc(C(=O)/C=C/c2ccc(OCC#N)c(OC)c2)c1,?,?,?,-100.0*,?,14.6µM*
CCS(=O)(=O)c1ncc(Cl)c(C(=O)Nc2ccc(S(=O)(=O)N3CCCC(C)C3)cc2)n1 (configuration not stated),10µM*,?,?,-101.3*,?,?
CCOC(=O)C(C)Sc1nc(-c2ccccn2)ncc1OC (configuration not stated),4.0%,-12.7%,-15.0%,-21.3,?,?
O=C(COc1ccc(Br)cc1CNC1CCCC1)Nc1ccccc1,-16.9%,-21.2%,-21.9%[46.1 µM],29.5,-9.8%,1.78µM*
COc1ccc(-c2noc(CSc3nnc(-c4ccc(Cl)cc4)n3C)n2)cc1OC,-2.8%,-7.3%,-15.8%[46.1 µM],-13.1,-14.0%,-80.3%[46.1 µM]
C[C@H]1CN([C@@H](C)CO)C(=O)c2cccc(NC(=O)Nc3ccc(C(F)(F)F)cc3)c2O[C@@H]1CN(C)Cc1ccc(Cl)c(Cl)c1,?,?,·,-25.9,?,·
Fc1ccc(-c2nnn(Cc3ccccc3Cl)n2)cc1,51.7%,-2.3%,?,5.2,i,?
CC(=O)N1CCc2c(sc3c2c(=O)n(CCc2ccccc2)c(=O)n3CC(=O)Nc2ccccc2F)C1,0.3%,8.0%,·,?,-4.8%,-12.7%[46.1 µM]
C/C(=N\Nc1nc2ccccc2[nH]1)c1ccc2c(c1)OCO2,-13.0%,?,?,6.9,?,11.6µM*
COC(=O)c1ccc(OCC2c3cc(OC)c(OC)cc3CCN2C(=O)c2ccc(OC)cc2)cc1 (configuration not stated),-16.1%,-6.8%,-29.9%[46.1 µM],12.0,-5.3%,·
Cc1cc(-c2nn(-c3ccccc3F)cc2CN2CCN(c3ccncc3)CC2)c(C)s1,-15.0%,-22.5%,?,-11.2,-4.5%,6.31µM*
Cc1cc2c(c(=O)n1Cc1ccccc1)[C@H]1O[C@](CCCCN3C(=O)c4ccccc4C3=O)(Cc3cc(C#N)ccc31)O2,·,·,·,·,·,7.7%[14.2 µM]
O=C(CSc1nnc(Cn2nnc3ccccc32)o1)N(Cc1ccc(Cl)cc1)c1ccccc1,?,?,?,-2.2,?,6.31µM*
C=CCC[C@H](Cc1ccc(F)cc1)C(=O)OC[C@H](Cc1c[nH]c2ccccc12)NC(=O)[C@@H](CC=C)CC(=O)N(CCO)Cc1ccccc1,39.8µM*,11.2µM*,·,81.1,?,·
O=C(CSc1nc(-c2ccc(F)cc2)[nH]c1-c1ccc(F)cc1)Nc1ccc2c(c1)OCCO2,?,?,?,-74.8*,?,?
COc1cc2nc(N3CCCN(C)CC3)nc(NC3CCN(Cc4ccccc4)CC3)c2cc1OC,·,11.2µM*!,1.83µM*,·,?,?
CN(CCCn1cnc2c(OCc3ccccc3)ncnc21)CCc1ccccn1,3.6%,0.0%,·,5.2,-5.7%,·
O=C(Cn1cc(SCc2ccccc2Cl)c2ccccc21)N1CCCCCC1,-6.5%,-13.0%,?,43.0,i,·
Cc1ccccc1OCC(O)CN1CCN(CC(O)COc2ccccc2C)C(C)C1 (configuration not stated),-23.5%,-24.0%,?,23.0,-5.3%,?
CC(C)CN1C(=O)/C(=C/c2ccco2)NC1=S,15.2%,16.9%,?,-39.4,-3.5%,18.0%
SMILES,FMDV antiviral,Vaccinia Venus,LASV entry inh,HCMV antiviral,VACV mCherry inh,MARV entry inh
COc1ccccc1C1C=C(c2ccc(Cl)cc2)Nc2nc(-c3ccc(Cl)cc3)nn21 (configuration not stated),-14.0%,-7.8%[7.34 µM],?,-78.4*,-2.7%[7.34 µM],?
Cc1c(Cl)cccc1NC(=S)Nc1ccccn1,10.4%,-2.6%,·,29.9,-8.1%,?
NC(CSCc1cccc(Br)c1)C(=O)O (configuration not stated),7.8%,-9.0%,·,-65.2*,i,·
CN1CCN(c2ncc3nc(-c4cc(F)cc(F)c4)c(=O)n(CCc4ccccc4)c3n2)CC1,-5.0%,·,·,·,·,·
CC(C)(C)c1nnc(N/N=C/c2ccccc2)n(N)c1=O,-25.0%,-17.7%,-3.6%,-7.9,-6.0%,?
CN1CCN(C2=C(Cl)C(=O)N(CCc3ccccc3)C2=O)CC1,21.4%,·,-17.0%,-68.4*,·,-0.8%
COc1ccc(NC(=O)CSc2nnc3ccc(-c4ccncc4)nn23)cc1,-4.1%,-6.2%,11.2%,-71.2*,i,7.3%[46.1 µM]
COc1ccc(CNc2nc3ccccc3n2CCN2CCOCC2)cc1,-8.1%,?,14.0%,27.8,-13.4%,-12.6%
COCCCn1c(C(=O)N2CCOCC2)cc2c(=O)n3cccc(C)c3nc21,-15.4%,-8.9%,-10.2%,6.0,-11.4%,-11.5%
COc1cc(OC)c(CN2CCOc3ccc(CN4CCC(O)CC4)cc3C2)c(OC)c1,-11.5%,-3.6%,·,·,-17.3%,·
Cc1cccc2nc(-c3cccnc3)c(Nc3ccccc3)n12,31.6µM*,-12.1%,?,-73.9*,?,?
O=C(Cc1ccc(OCCCCc2ccccc2)cc1)NO,·,-15.6%,·,·,-21.0%,·
N=c1n(CCN2CCCC2)c2ccccc2n1CC(O)c1ccc(Cl)c(Cl)c1 (configuration not stated),?,·,·,-98.6*,·,·
COc1ccccc1NC(=O)COc1ccc(-c2nn(C)c(=O)c3ccccc23)cc1,17.8µM*,?,-6.5%[46.1 µM],49.7,?,-2.9%[46.1 µM]
CC12C=C(C=CCCc3ccco3)C(C)(C1)[C@H](CCc1ccco1)CC2=O (some centres not stated),·,·,·,·,·,28.8%[14.2 µM]
